This note sets out measurements from PubChem BioAssay (Tox21).

Assay [1] is described as follows: A CellTox Green Cytotoxicity Assay to monitor cytotoxicity in HEK293 cells - 40 hour (AID 1224871). Note: nearly all actives have a fitted effect of over 45% in size. Note: potency is the fitted concentration of half-maximal effect. The essentials:
(§1)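 Tox21 screen in HEK293: membrane-impermeant cyanine dye fluoresces on binding dead-cell DNA; compound pinned 5 h post-seeding, plates held at 37 C, signal read repeatedly through 40 h.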

Assay [2] can be described thus: qHTS RealTime-Glo MT Cell Viability Assay in HEK293 cells - 16 hour (AID 1224872). Note: top concentration of the series differs between compounds; nearly all actives have a fitted effect of over 50% in size. The procedure, abridged: (§2)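 Homogeneous bioluminescent viability format in HEK293 cells (600 cells/well). Following 5 h at 37 C/5% CO2, 23 nL compound was pintooled; the signal was measured repeatedly during 40 h incubation.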
On the technique in general: Quantitative high-throughput screening tests each substance at several concentrations.

A short description of assay [3]: qHTS RealTime-Glo MT Cell Viability Assay in HepG2 cells - 8 hour (AID 1224873). Note: nearly all actives have a fitted effect of over 55% in size. The procedure, abridged:
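Real-time viability: cells seeded at 600 per well together with NanoLuc and cell-permeant prosubstrate, compounds added after 5 h incubation. Luminescence tracked at 0, 8, 16, 24, 32 and 40 h of exposure.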

Assay [4] is described as follows: qHTS RealTime-Glo MT Cell Viability Assay in HEK293 cells - 40 hour (AID 1224874). Note: nearly all actives have a fitted effect of over 50% in size. Particulars: RealTime-Glo luminescence; max response: stronger effect = lower value. The essentials:
(§3)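 HEK293 + NanoLuc + prosubstrate, 600 cells/well; 5 h, 37 C/5% CO2; compound 23 nL in DMSO by pintool; 37 C; luminescence read at 0, 8, 16, 24, 32 and 40 h time points.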

Assay [5] is described as follows: A CellTox Green Cytotoxicity Assay to monitor cytotoxicity in HEK293 cells - 24 hour (AID 1224875). Note: series mostly up to about 77 µM; nearly all actives have a fitted effect of over 45% in size. The procedure, abridged:
as §1

The nature of assay [6]: A CellTox Green Cytotoxicity Assay to monitor cytotoxicity in HepG2 cells - 16 hour (AID 1224876). Note: nearly all actives have a fitted effect of over 45% in size. Note: potency is the fitted concentration of half-maximal effect. The procedure, abridged: (§4)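 Measurements at 0, 8, 16, 24, 32 and 40 h of treatment captured CellTox Green fluorescence in HepG2 cells that had been co-plated with reagent and preincubated 5 h at 37 C/5% CO2.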
A short description of assay [7]: qHTS RealTime-Glo MT Cell Viability Assay in HepG2 cells - 32 hour (AID 1224877). Note: nearly all actives have a fitted effect of over 55% in size. The procedure, abridged:
(§5)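 Cell number in HepG2 cultures estimated from NanoLuc luminescence generated by metabolic reduction of a prosubstrate by living cells. The homogeneous, nonlytic format allowed repeated reads at 0, 8, 16, 24, 32 and 40 h of compound exposure.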

The nature of assay [8]: A CellTox Green Cytotoxicity Assay to monitor cytotoxicity in HepG2 cells - 24 hour (AID 1224878). Note: nearly all actives have a fitted effect of over 45% in size. Note: potency is the fitted concentration of half-maximal effect. The procedure, abridged:
as §4

A short description of assay [9]: A CellTox Green Cytotoxicity Assay to monitor cytotoxicity in HepG2 cells - 40 hour (AID 1224879). Note: nearly all actives have a fitted effect of over 40% in size. Note: potency is the fitted concentration of half-maximal effect. The procedure, abridged:
as §4

A short description of assay [10]: qHTS RealTime-Glo MT Cell Viability Assay in HEK293 cells - 0 hour (AID 1224880). The procedure, abridged: as §3
A short description of assay [11]: A CellTox Green Cytotoxicity Assay to monitor cytotoxicity in HEK293 cells - 32 hour (AID 1224881). Note: nearly all actives have a fitted effect of over 40% in size. Note: potency is the fitted concentration of half-maximal effect. The procedure, abridged: as §1
The nature of assay [12]: A CellTox Green Cytotoxicity Assay to monitor cytotoxicity in HepG2 cells - 0 hour (AID 1224882). Note: nearly all actives have a fitted effect of over 35% in size. Note: potency is the fitted concentration of half-maximal effect. The essentials: as §4
Assay [13] in a line: A CellTox Green Cytotoxicity Assay to monitor cytotoxicity in HepG2 cells - 32 hour (AID 1224883). Note: nearly all actives have a fitted effect of over 50% in size. Note: potency is the fitted concentration of half-maximal effect. The procedure, abridged: as §4
Assay [14] can be described thus: A CellTox Green Cytotoxicity Assay to monitor cytotoxicity in HEK293 cells - 8 hour (AID 1224884). Note: nearly all actives have a fitted effect of over 35% in size. Note: potency is the fitted concentration of half-maximal effect. The procedure, abridged:
as §1

Assay [15] can be described thus: qHTS RealTime-Glo MT Cell Viability Assay in HepG2 cells - 16 hour (AID 1224885). Note: nearly all actives have a fitted effect of over 50% in size. The procedure, abridged:
as §5

The nature of assay [16]: qHTS RealTime-Glo MT Cell Viability Assay in HEK293 cells - 24 hour (AID 1224886). The essentials:
as §2

Assay [17] can be described thus: qHTS RealTime-Glo MT Cell Viability Assay in HEK293 cells - 8 hour (AID 1224887). The essentials: as §3
The nature of assay [18]: qHTS RealTime-Glo MT Cell Viability Assay in HepG2 cells - 0 hour (AID 1224889). Note: nearly all actives have a fitted effect of over 50% in size. Note: potency is the fitted concentration of half-maximal effect. The essentials:
as §5

The nature of assay [19]: A CellTox Green Cytotoxicity Assay to monitor cytotoxicity in HepG2 cells - 8 hour (AID 1224890). Note: nearly all actives have a fitted effect of over 45% in size. Note: potency is the fitted concentration of half-maximal effect. The essentials: as §4
The nature of assay [20]: A CellTox Green Cytotoxicity Assay to monitor cytotoxicity in HEK293 cells - 16 hour (AID 1224888). Note: nearly all actives have a fitted effect of over 35% in size. The procedure, abridged: as §1

Where “and” joins values, the source holds several entries; their conditions need not be identical. Identical values can stand only once. Inconclusive results are not listed. Some compounds were tested as several samples or in several runs, with calls that do not always agree. Calls of active or inactive are those of the source. Calls come from the whole dose curve; as a rule, active = well fitted curve in the direction sought with a large enough effect in the repeat runs; inconclusive = weak or mixed curves; inactive = no such curve, though single readings can be large; an effect the other way counts as inactive or inconclusive. Residues, ends and D or L forms follow the SMILES beside them.
% is set by controls: 0 for no effect and ±100 for the full control effect.

Turning to `COC(=O)[C@H](Cc1ccccc1)NC(=O)[C@@H](N)CC(=O)O` (H-Asp-Phe-OMe), the Potency result in [1], in assay [2], in assay [5], in [6], in [7] and in assay [8] was “inactive” in each case. The Potency result in assay [9], in [10], in assay [11], in [12], in [13] and in assay [14] was “inactive” throughout. Also, the Potency entry in assay [15], in [16], in assay [17], in [18] and in assay [19] was “inactive” throughout. Also, the result in [3] was inactive. For the same molecule, in [4], the max response is 0.561% (inactive) and -0.312% (inactive) and -3.38% (inactive).

`C[C@]12C=CC(=O)C=C1CC[C@@H]1[C@@H]2[C@@H](O)C[C@@]2(C)[C@H]1CC[C@]2(O)C(=O)CO`: the Potency result in assay [1], in assay [2], in [5], in assay [6], in [7] and in [8] was “inactive” each time. The Potency entry in [9], in assay [10], in assay [11], in assay [12], in assay [13] and in assay [14] was “inactive” throughout. In addition, the Potency entry in assay [15], in assay [16], in [20] and in assay [19] was “inactive” throughout. In addition, the outcome in assay [3] was inactive. Further, the max response in [4] was -4.22% (inactive) and -3.97% (inactive) and 0.449% (inactive). In addition, the Potency in [18] was 21.6 µM (active) and 19.5 µM (active).

In the case of `O=NO`, the Potency result in [1], in assay [2], in assay [5], in [6], in [7] and in assay [8] was “inactive” each time. In addition, the Potency result in assay [9], in [10], in [11], in assay [12], in [13] and in assay [14] was “inactive” each time. Further, the Potency result in assay [15], in [16], in assay [18] and in assay [19] was “inactive” in each case. Moreover, in assay [3], the result was inactive. The max response in [4] is 1.94% (inactive) and 6.27% (inactive) and -0.835% (inactive).

`Nc1ccc(S(=O)(=O)Nc2nccs2)cc1`: the Potency entry in [1] was “inactive and 43.6 µM (active)”; in assay [6], “inactive and 38.9 µM (active)”; in assay [8] it was “inactive and 43.6 µM (active)”; in assay [9], “inactive and 38.9 µM (active)”; in assay [11] it was “inactive and 43.6 µM (active)”; in [12] it was “inactive and 43.6 µM (active)”. Moreover, the Potency result is “inactive and 43.6 µM (active)” in assay [13]; “inactive and 49 µM (active)” in assay [14]; “inactive and 43.6 µM (active)” in assay [19]. Further, the Potency result in assay [2], in assay [7], in assay [10], in assay [15], in [16] and in [18] was “inactive” in each case. Further, in assay [3], the result was inactive. In assay [4], the max response was 5.06% (inactive) [middle of 4 runs].

`Cc1ccc(C)c(OCCCC(C)(C)C(=O)O)c1`: the Potency entry in assay [1], in [2], in assay [5], in [6], in [7] and in assay [8] was “inactive” throughout. For the same molecule, the Potency entry in [9], in assay [10], in [11], in assay [12], in [13] and in assay [14] was “inactive” throughout. In addition, the Potency entry in assay [15], in assay [16], in assay [17], in assay [18] and in assay [19] was “inactive” throughout. For the same molecule, the molecule was classed as inactive in assay [3]. For the same molecule, in assay [4], the max response was 7.5% (inactive) and 19.4% (inactive) and 5.2% (inactive).

In the case of `O=C(O)c1cccnc1`, the Potency entry in assay [1], in [2], in [5], in assay [6], in [7] and in assay [8] was “inactive” in each case. In addition, the Potency entry in [9], in assay [10], in assay [11], in assay [12], in assay [13] and in assay [14] was “inactive” in each case. Further, the Potency entry in assay [15], in [16], in assay [18] and in assay [19] was “inactive” each time. In addition, in assay [3], the call was inactive. For the same molecule, the max response in assay [4] was -0.0653% (inactive) [middle of 4 runs].
